High-throughput results: PubChem BioAssay, National Center for Advancing Translational Sciences (NCATS)
KDM5B inhibitor – KDM5B demethylase inhibition | KDM5B demethylase, FDH-coupled NADH fluorescence (FDH is formaldehyde dehydrogenase) | Potency, µM (doses to about 57.7 µM), most hits filed as inhibitors | 2.6% of 220,000 active | AID 1347165; active = well fitted inhibition curve with a large enough effect; note: nearly all actives have a fitted effect of over 70% in size
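Coupled FDH/NAD⁺ fluorescence readout. KDM5BΔAP 200 nM final; compound titration, 10 min RT preincubation; substrate mix 12.5 µM H3K4me3, 25 µM 2-OG, 50 µM Fe(II), 100 µM ascorbate, 0.25 mM NAD⁺, 0.25 U/mL FDH; ΔRFU over 30 min.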
Large screens that a line does not name were inactive; ! = not active in a repeat. Many of the other results were omitted from the sample, so hits are more common in it than they were.

O=C(NC1CCCCCCC1)c1ccc(Br)cc1	none
COc1cccc(CC(=O)N2CCCn3nc(C)c(-c4ccccc4Oc4ccccc4)c32)c1	none
CCOCCCNC(=O)CC1CCCC1	none
CC(C)(C)c1ccc(NC(=O)O[C@@H]2CO[C@H]3[C@@H]2OC[C@@H]3Nc2nccc(-c3ccc(-c4ccccc4)cc3)n2)cc1	none
CC(=O)Nc1ccc(S(=O)(=O)N2C[C@@H]3C[C@H](C2)c2ccc(-c4ccc5ccccc5c4)c(=O)n2C3)cc1	KDM5B inhibitor 25µM
CN(CCO)C[C@@H]1CN(C(=O)c2nc3ccccc3[nH]c2=O)C[C@@H]1CO	KDM5B inhibitor 28µM
Cc1cc(C)c2c(c1C)OC/C2=N/O	none
CC(C)NC(=O)c1cc(-c2ccc(Cl)nc2)nc2c1cnn2C	KDM5B inhibitor 56µM
CCC(C(=O)Nc1cccc(Cl)c1)n1nc(-c2ccc(C)cc2)ccc1=O (centres undefined)	none
CS(=O)(=O)NCCc1ccc(C(=O)COc2ccc(-c3ccccc3)cc2Cl)s1	none
C=CCNC(=O)c1cnn(-c2ccc(C(F)(F)F)cn2)c1C(F)(F)F	none
Cn1nc(C(=O)NC2CCc3nn(CC4CC4)c(=O)n3CC2)c2ccccc21 (centres undefined)	KDM5B inhibitor 28µM
COCc1nnc(NC(=O)CCn2ccc3ccc(Br)cc32)s1	none
O=C1C(=O)N(C2CC2)C(=O)N1Cc1ncc(-c2cccc(Cl)c2)o1	none
Cc1ccc(C2=NC3(CCN(C(=O)c4n[nH]c5c4CCCC5)CC3)ON2)cc1	none
COC1CCC12CCN(Cc1ccccc1C#N)CC2 (centres undefined)	none
Cc1ccc(C)c(C(=O)N2CCC(Oc3nccnc3N(C)C)C2)c1 (centres undefined)	none
COc1ccc(CN2CC(CN[S+](=O)([O-])c3ccccc3)C3(C2)CN(c2ccccc2)C3)cc1O (centres undefined)	none
COc1cccc(CN2CCC3(C2)NC(=O)c2ccccc2O3)c1 (centres undefined)	none
CCC1CCCCN1C(=O)CSc1nc2cc(S(=O)(=O)Nc3ccc(OC)cc3)ccc2o1 (centres undefined)	none
CCc1nn(-c2ccccc2)c(Oc2ccc(C)cc2)c1CCC(=O)N1CCSCC1	none
COc1ccc(CNC(=O)c2cc3n(n2)CC(c2ccc(Cl)cc2)OC3)cc1OC (centres undefined)	none
Cn1cnc(CN2CCNc3cc(Nc4ccccc4)ncc3C2)c1	none
CCCCCCCCCC(=O)Nc1c(C)cc(C)cc1C	none
CCCCc1cc(=O)oc2cc(OCC(=O)Nc3ccc(C(N)=O)cc3)ccc12	none
Cc1oc(-c2ccccc2)cc1C(=O)NCc1ccncc1	none
N#Cc1cccc(NC(=O)O[C@@H]2CO[C@H]3[C@@H]2OC[C@@H]3Nc2nccc(-c3cccc(F)c3)n2)c1	KDM5B inhibitor 6.3µM
COc1ccc2c(c1)c(CN1CCOCCNC(=O)CC1)cn2C(C)C	KDM5B inhibitor 20µM
CNc1cc(C(=O)N[C@H](c2cccs2)C2CC(O)C2)ccn1 (some centres undefined)	KDM5B inhibitor 28µM
CC(C)COc1ccc(/C=C(/C#N)c2ccc(Cl)cc2)cc1	none
O=C(Oc1cccc2cccnc12)c1cccc2ccccc12	none
CCCCNc1nc2c(c(=O)n(Cc3cccc(Br)c3)c(=O)n2C)n1C	none
CC(C)(C)OC(=O)N1CC(Nc2ccc(O)cc2)C1	KDM5B inhibitor 8.9µM!
O=C(c1ccc(C(F)(F)F)cc1)N1CCC2(CC1)CC(=O)N(c1ccccc1)c1ccccc1O2	none
CCOC(=O)C1(Cc2ccc(F)cc2F)CCCN(C(=O)c2c(C)nc3ncccn23)C1 (centres undefined)	KDM5B inhibitor 32µM
CC1(C(=O)NCc2ccncc2)CCCc2cnc(Nc3ccccc3)nc21 (centres undefined)	none
Cc1nnnn1Cc1ccc(C(=O)N2CCc3nc(-c4cn[nH]c4)[nH]c3C2)cc1	none
Cc1ccc2nc(-c3ccccc3)cc(C(=O)N3CCN(C(=O)c4ccco4)CC3)c2c1	none
Cc1cc2nc(-c3cccc(NC(=O)c4cccnc4)c3C)oc2cc1C	none
O=C(NCc1ccc(-n2cccn2)cc1)c1ccc(F)cc1Br	none
COc1ccc(NC2=C(C(=O)N3CCOCC3)S(=O)(=O)c3ccccc32)cc1Cl	none
Cc1nc(C(=O)N2CCC(c3[nH]ncc3-c3ccccc3C)CC2)cs1	none
CCCCOc1ccc(/C=C(/C#N)c2ccccn2)cc1	none
Cc1nc(-c2ccc(F)cc2)n(CC(=O)Nc2ccc3c(c2)OCO3)c(=O)c1CCO	none
COCC(=O)Nc1ccc(-c2noc([C@@H]3CCCN3C)n2)cn1	none
Cc1ccc(C(=O)Nc2cccc3cnccc23)cc1S(=O)(=O)N1CCCC1	none
c1cn(-c2ccc(-c3nc(C4CCOC4)no3)cc2)cn1 (centres undefined)	none
COc1ccc(CCNC(=O)c2noc(-c3ccccc3F)n2)cc1OC	none
CCCN1CCN(C(=O)c2ccc(-c3ccc(N4CCCCC4)nc3)cc2)CC1	KDM5B inhibitor 25.1µM
COc1ccc(Nc2nc(-c3ccc(C)cc3C)cs2)cc1	none
CC(NC(=O)c1ccccc1C(F)(F)F)C1CC2CCC1C2 (centres undefined)	none
COC(=O)c1cnn(-c2ccc(C(=O)Nc3ccc(F)c(F)c3)cc2)c1N	none
Cc1cnc(N2CC3CCC(C2)N3CC(F)(F)F)s1	KDM5B inhibitor 56µM
COc1ccc(C(=O)N2C[C@@H]3C[C@H](C2)c2ccc(NS(=O)(=O)c4cccc(C(F)(F)F)c4)c(=O)n2C3)cc1	none
Cn1nc(-c2ccc(OCC(=O)NC3CCCCC3)cc2)c2ccccc2c1=O	none
CCN1CCC2(CC1)Oc1ccccc1C1CC(c3ccccc3Cl)=NN12 (centres undefined)	none
O=C(CCC1CCCC1)NCc1ccco1	none
COc1ccc(-c2cnc(Nc3cccnc3)c3c2CCO3)cn1	none
O=C(NCc1nnc2c(-c3nc(C4CC4)no3)cccn12)c1cc(F)ccc1Cl	KDM5B inhibitor 28.2µM
COC(=O)c1c(NC(C)=O)c2cc(NC3CCN(C(C)=O)CC3)cnc2n1CC1CCCO1 (centres undefined)	KDM5B inhibitor 20µM
Cc1cccc(C)c1-c1nc(C(=O)N2CCOCC2)n2ccccc12	KDM5B inhibitor 79µM
Cn1c(C(=O)N2CCN(C(=O)c3cccc(F)c3)CC2)cc2ccccc21	none
COc1c(C)cccc1-c1nc(C2CCOC2)no1 (centres undefined)	none
Cc1cc(NC(=O)CCc2ccsc2)ccc1N1CCCC1=O	none
O=C(Nc1cccc2ccccc12)O[C@@H]1CO[C@H]2[C@@H]1OC[C@@H]2Nc1nccc(-c2cccc(F)c2)n1	none
CN(C)C[C@@H]1CN(C)C[C@H]1NC(=O)c1ccccc1C(F)(F)F	none
CN(C)c1ccc(-c2ccnc(N[C@H]3CO[C@H]4[C@@H]3OC[C@H]4OC(=O)Nc3ccc(Oc4ccccc4)cc3)n2)cc1	none
O=C(N[C@@H]1CCNC[C@H]1O)c1cccc(-c2ccc(OC(F)(F)F)cc2)c1	none
COCCn1nc(C(=O)NCC(c2ccc(OC)cc2)N2CCCC2)ccc1=O (centres undefined)	none
CCONC(=O)c1cc2cc(C)ccc2o1	none
Cc1nc(N2CCC(C(=O)Nc3cccc(Br)c3)CC2)c2c(C)c(C)oc2n1	none
CCc1ccc(CN2CCC(Oc3ccc(C(=O)NCCOC)cc3Cl)CC2)o1	none
CCO[C@H]1CN(C(=O)c2cnn(Cc3ccccc3)c2)C[C@@H]1O	none
Cc1ccc(C(=O)N2CCCn3cc(-c4cccc(C#N)c4)nc32)cn1	KDM5B inhibitor 28.2µM
Cc1ccc(NC(=O)/C=C/c2cccs2)cc1	none
CCc1nc(SCC(=O)Nc2ccccc2C(=O)OC)c2oc3ccccc3c2n1	none
CN1CCN(CCNC(=O)c2ccc(-c3ccc(N4CCCCCC4)nc3)cc2)CC1	KDM5B inhibitor 22µM
COC(=O)[C@@H]1Cc2c([nH]c3ccccc23)[C@H]2C[C@@H](NCc3ccccc3)C[C@@H](c3ccccc3F)N21	KDM5B inhibitor 4.5µM
O=C(O)C1CCCN(C(=O)c2ccoc2)C1 (centres undefined)	none
